From PubChem BioAssay
DAX1 inh-1 – DAX1 (NR0B1) inhibition, primary screen | HEK293T StAR-luciferase reporter, SF-1/DAX-1 repression relief | inhibition, % at 6.8 µM | actives 1.1% (n = 370,000);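 active = inhibition above the mean over all tested compounds plus 3 SD, cut at about 3.6% in these data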;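 note: 0% = DAX-1 cells with DMSO and 100% = cells lacking DAX-1 with DMSO; higher inhibition means more luminescence from relief of DAX-1 repression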
SMARCA2 activ – activators of SMARCA2 function; MG213 cells, MMTV-luciferase reporter, dexamethasone, overnight; activation, % at 9.1 µM; actives 1% (n = 370,000); AID 652017; in the data active = activation above about 7.8%;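 note: 0% = vehicle wells and 100% = reference activator wells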
ssDAF-12 act – S. stercoralis DAF-12 activation, primary screen; activation, % at 6.8 µM; actives 1% (n = 370,000); HEK293 ssDAF-12/GRIP1 lit1-tk-luc reporter, luminescence; % of 3 µM dafachronic acid response;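 active = activation above the mean over all tested compounds plus 3 SD, cut at about 0.9% in these data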;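 note: 0% = DMSO-only wells and 100% = 3 µM delta7-dafachronic acid wells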
DAX1 inh-2 – NR0B1 (DAX1) inhibition | P51843 | HEK293 Gal4-DAX1 luciferase reporter, luminescence | inhibition, % at 6.75 µM | actives 0.99% (n = 340,000);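 active = inhibition above the mean over all tested compounds plus 3 SD, cut at about 4.2% in these data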;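 note: 0% = DAX1-transfected cells with DMSO and 100% = empty-vector control cells with DMSO; inhibition shows as a rise in luminescence from relieved DAX1 repression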
Target sequence (P51843 207-470 limits assumed): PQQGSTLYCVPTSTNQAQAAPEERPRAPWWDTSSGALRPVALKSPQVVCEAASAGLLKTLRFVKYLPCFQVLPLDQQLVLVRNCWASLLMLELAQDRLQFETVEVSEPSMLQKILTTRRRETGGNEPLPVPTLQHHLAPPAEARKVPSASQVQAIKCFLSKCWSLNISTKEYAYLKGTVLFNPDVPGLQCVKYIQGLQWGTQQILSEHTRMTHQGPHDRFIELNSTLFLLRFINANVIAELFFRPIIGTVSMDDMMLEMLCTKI
hgDAF-12 ag – activates the H. glycines DAF-12 receptor ligand-binding domain | HEK293 GAL4-hgDAF12 UAS-luciferase reporter, agonist luminescence; normalized to butyrate control | activation, % at 6.8 µM | actives 1.8% (n = 370,000) | AID 687014;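 active = activation above a cutoff set at the mean of all screened compounds plus 3 SD, cut at about 10% in these data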;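 note: 0% = DMSO wells and 100% = sodium butyrate wells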
hcDAF-12 act – H. contortus DAF-12 activation, primary screen. HEK293 hcDAF-12 lit1-tk-luc reporter, luminescence; 0% DMSO, 100% Δ7-dafachronic acid. actives 1.4% (n = 370,000). activation, % at 6.8 µM;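 active = activation above the mean of all tested compounds plus 3 SD, cut at about 5.5% in these data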;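 note: 100% = response to 3 µM Δ7-dafachronic acid high control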
SMARCA2 act conf – SMARCA2 activation, confirmation screen; shares compounds with SMARCA2 activ; MG213 cells, MMTV-luciferase with dexamethasone, luminescence, overnight; MG213 cells expressing E1A, Rb sequestered; DMSO wells 0%, reference activator 100%; activation, % at 9.1 µM; actives 30% (n = 3,500); AID 652260;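 active = activation above its plate's cutoff, the mean activation of tested wells plus 3 SD, cut at about 7.9% in these data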
VP16 Luc act – activates GAL4-VP16 luciferase, flagging SMARCA2 activator hits; shares compounds with SMARCA2 activ; HEK293 GAL4-VP16 pG5luc reporter, luciferase luminescence; scaled: DMSO wells 0%, SAHA wells 100%; activation, % at 9.1 µM; actives 41% (n = 3,500); AID 686939;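 active = activation above the solvent-only control well mean plus 3 SD, averaged across control plates, cut at about 5.2% in these data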
Numbers without * were called inactive; / = not tested or not shown. In the library only some 4.8% were active in any assay of this set; here they are far more common.

SMILES	DAX1 inh-1	SMARCA2 activ	ssDAF-12 act	DAX1 inh-2	hgDAF-12 ag	hcDAF-12 act	SMARCA2 act conf	VP16 Luc act
Cc1cccc(C(=O)N[C@H](C(=O)Nc2ncc(C)s2)C(C)C)c1	1	27*	-1	2	9	1	26*	0
CC(C)C(=O)N[C@H]1CCC2C3CC=C4C[C@@H](O)CC[C@]4(C)C3CC[C@@]21C (some centres not stated)	-2	-2	-1	-1	-2	-1	/	/
Cc1ccccc1NC(=S)N(Cc1ccco1)C(C)c1cccs1 (configuration not stated)	0	11*	-1	1	1	0	-4	-1
CC1(c2ccc3ccccc3c2)NC(=O)N(CC(=O)NCc2cccs2)C1=O (configuration not stated)	0	9.6*	-1	1	0	-2	0	1
CCCN(c1ccc(C(C)C)cc1)S(=O)(=O)c1c(C)noc1C	0	-5	0	0	-1	-2	/	/
Cc1ccccc1-n1cc(-c2ccc(Br)cc2)nc1SCC(N)=O	0	-3	-1	/	-2	-3	/	/
Cc1ccc(Cn2cc(COC(=O)Nc3ccc(F)cc3)nn2)cc1	0	0	-1	/	4	0	/	/
O=C1NCCCC1C(=O)N/N=C/c1ccccc1 (configuration not stated)	1	8.8*	-1	0	1	0	1	1
CC(Sc1nnc(NC2CCCCC2)s1)C(=O)Nc1ccc2c(c1)C(=O)c1ccccc1C2=O (configuration not stated)	2	10.0*	-1	2	4	1	3	12*
CCOC(=O)/C=C/C(=O)N1CCc2ccccc21	-1	7	-1	-1	0	3	/	/
COC(=O)c1cc(-c2cccc(C(C)C)c2)c(=O)n2c1CCC2	-2	-1	-1	/	-5	-1	/	/
Cc1ccc(CSc2nnc(-c3ccc(NS(=O)(=O)c4ccccc4)cc3)o2)cc1	0	11*	1.7*	0	-1	-4	-2	-1
COc1ccc(/C(N)=N/OC(=O)c2ccc([N+](=O)[O-])c(C)c2)cc1OC	0	0	-1	0	2	-1	/	/
CC(=O)Nc1ccc(NC(=O)c2ccc(-c3ccccc3Cl)o2)cc1	1	0	-1	0	3	-1	/	/
COc1ccc2oc(=O)c(-c3nnc(NCc4ccco4)s3)cc2c1	1	15*	0	4	6	1	15*	6.5*
COC(=O)[C@]12C[C@H](CC(=O)N3CCN(C(=O)C4CC4)CC3)C(=O)N(Cc3ccc(Cl)cc3Cl)C1=C[C@H](C1CCCC1)O[C@@H]2C	-1	-3	-1	/	2	-1	/	/
C(#Cc1ccccc1)Cn1nnc2ccccc21	1	-1	-1	1	3	0	/	/
CC(C)C[C@@H](NC(=O)OC(C)(C)C)C(=O)N1O[C@]23C=C[C@]14C[C@@H](O)CC[C@]4(C)C2CC[C@]1(C)[C@@H]([C@H](C)/C=C/[C@H](C)C(C)C)CC[C@H]13 (some centres not stated)	1	3	-1	/	5	-1	/	/
CCOC(=O)c1nn(-c2ccc3ccccc3c2)cc1O	4.4*	8.2*	-2	1	13*	2	3	5.6*
COC(=O)N1C[C@H](OCc2cn(-c3cc(Cl)cc(Cl)c3)nn2)[C@H](OCc2cn(-c3cc(Cl)cc(Cl)c3)nn2)C[C@@H]1c1ccccc1Br	0	-2	-1	/	2	1	/	/
CCOC(=O)c1cccc(NC(=O)CN(C)S(=O)(=O)c2ccc(Br)s2)c1	-1	-4	-2	/	-2	-1	/	/
O=C(Nc1ccc(N2CCN(C(=O)c3ccco3)CC2)cc1)c1ccc(F)cc1	-1	-2	-1	0	-2	-1	/	/
O=C(NCCCc1ccccc1)Nc1ccccc1	0	13*	-1	1	1	2	7	2
Cc1cc(N2CCOCC2)nc2ccc(NC(=O)CCC(=O)N3CCN(c4ccccc4)CC3)cc12	0	8.2*	-1	0	3	0	2	5.4*
O=C(COC(=O)/C=C/c1ccc(F)cc1)Nc1ccc(Cl)cn1	0	-5	-1	-1	1	2	/	/
SMILES	DAX1 inh-1	SMARCA2 activ	ssDAF-12 act	DAX1 inh-2	hgDAF-12 ag	hcDAF-12 act	SMARCA2 act conf	VP16 Luc act
O=C(CNC(=O)c1ccc(Br)cc1)N/N=C/c1cccnc1	0	10*	-2	0	-3	-2	1	1
O=c1ccc(N=Nc2ccccc2)ccc1O	0	-2	0	0	4	4	/	/
O=C(CCOc1ccccc1)Nc1ccc(Br)cc1	1	11*	-1	2	6	3	8	5.3*
O=C(COc1ccc2c(c1)oc(=O)c1ccccc12)N[C@@H](Cc1c[nH]c2ccccc12)C(=O)O	0	1	-2	-2	2	0	/	/
CN(C)c1ccc(C=C2C=C(c3ccccc3)OC2=O)cc1	-1	-2	-1	1	4	0	/	/
Cc1cccc(C(=O)N[C@H](C(=O)Nc2nnc(C3CC3)s2)C(C)C)c1	0	-3	-1	1	0	-1	/	/
Cc1ccc(NC(=O)NCCCCc2ccccc2)cc1	1	3	-2	0	3	0	/	/
Cc1ccc(-c2cn(-c3ccccc3)c(SCC(N)=O)n2)cc1C	2	9.8*	-1	0	7	0	3	6.6*
COc1cccc(C(=O)/C=C/Nc2cccc(O)c2)c1	/	/	/	-3	/	/	/	/
Cc1ccccc1S(=O)(=O)N1CCCc2nc(-c3ccc(F)cc3)ccc21	-1	-8	-1	/	-2	-1	/	/
Cc1cccc(OCCN2C(=O)c3ccccc3C2=O)c1	2	9.6*	0	2	8	2	4	5
Cc1ccc(NC(=O)C2CCN(S(=O)(=O)c3ccc(C(C)(C)C)cc3)CC2)cc1S(=O)(=O)N1CCOCC1	0	8.4*	-2	-1	-2	-2	-7	0
CC(C)NC(=O)C1(C#N)C=C1c1ccccc1 (configuration not stated)	-2	9.4*	-1	/	-4	-3	3	-1
COC(=O)[C@]12CCCCC=C1N(Cc1ccc(OC)cc1)C(=O)[C@@H]2CC(=O)N1CCN(C(=O)c2ccco2)CC1	1	-1	-2	/	1	-4	/	/
CCc1nc2ccccc2nc1N1CCN(S(=O)(=O)c2ccc(Cl)cc2)CC1	0	9.4*	-1	1	-2	0	-3	0
Fc1cccc(F)c1-n1c(CN2CCOCC2)csc1=S	0	8.7*	-2	0	2	-1	-1	-1
